# From PMC5540273 (PLoS ONE, 2017)
# Like-named read-outs stand apart in the source and are kept apart here.
# Assays:
# PKAC-alpha = tested on: T1, PKAC-alpha; conditions: concentration: 1 μM, replicates: in singlicate; n = 1
# T1 construct: gene PRKACA
# PKAC-beta = tested on: T2, PKAC-beta; conditions: concentration: 1 μM, replicates: in singlicate; n = 1
# T2 construct: gene PRKACB
# PKMYT1 = conditions: concentration: 1 μM, replicates: in singlicate; n = 1
# PKN1 = conditions: concentration: 1 μM, replicates: in singlicate; n = 1
# PKN2 = conditions: concentration: 1 μM, replicates: in singlicate; n = 1
# PLK1 = conditions: n = 1
# PLK2 = conditions: concentration: 1 μM, replicates: in singlicate; n = 1
# PLK3 = conditions: concentration: 1 μM, replicates: in singlicate; n = 1
# PLK4 = conditions: concentration: 1 μM, replicates: in singlicate; n = 1
# PRKCD = conditions: concentration: 1 μM, replicates: in singlicate; n = 1
# PRKCE = conditions: concentration: 1 μM, replicates: in singlicate; n = 1
# PRKCH = conditions: concentration: 1 μM, replicates: in singlicate; n = 1
# PRKCI = conditions: concentration: 1 μM, replicates: in singlicate; n = 1
# PRKCQ = conditions: concentration: 1 μM, replicates: in singlicate; n = 1
# PRKD1 = conditions: concentration: 1 μM, replicates: in singlicate; n = 1
# PRKD2 = conditions: concentration: 1 μM, replicates: in singlicate; n = 1
# PRKD3 = conditions: concentration: 1 μM, replicates: in singlicate; n = 1
# PRKG1 = conditions: concentration: 1 μM, replicates: in singlicate; n = 1
# PRKG2 = conditions: concentration: 1 μM, replicates: in singlicate; n = 1
# PRKR = tested on: T3, PRKR; conditions: concentration: 1 μM, replicates: in singlicate; n = 1
# T3 construct: gene EIF2AK2
# [1] = concentration: 1 μM, replicates: in singlicate
# 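Note: KINOMEscan kinase panel screen.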
smiles,measurement,setting,value
Nc1nccc2scc(-c3ccc4c(c3)CCN4C(=O)Cc3ccccc3)c12 [GSK2576924],%Inh,PKAC-alpha,8%
same,%Inh,PKAC-beta,0%
same,%Inh,PKMYT1,1%
same,%Inh,PKN1,0%
same,%Inh,PKN2,0%
same,%Inh,PLK1; [1],6%
same,%Inh,PLK2,1%
same,%Inh,PLK3,0%
same,%Inh,PLK4,6%
same,%Inh,PRKCD,0%
same,%Inh,PRKCE,0%
same,%Inh,PRKCH,31%
same,%Inh,PRKCI,20%
same,%Inh,PRKCQ,0%
same,%Inh,PRKD1,0%
same,%Inh,PRKD2,16%
same,%Inh,PRKD3,11%
same,%Inh,PRKG1,10%
same,%Inh,PRKG2,12%
same,%Inh,PRKR,8%
COc1cc2ncn(-c3cc(OCCCc4ccccc4)c(C(N)=O)s3)c2cc1OC [GSK205189],%Inh,PKAC-alpha,0%
same,%Inh,PKAC-beta,5%
same,%Inh,PKMYT1,0%
same,%Inh,PKN1,0%
same,%Inh,PKN2,16%
same,%Inh,PLK2,98.2%
same,%Inh,PLK3,92.3%
same,%Inh,PLK4,0%
same,%Inh,PRKCD,0%
same,%Inh,PRKCE,0%
same,%Inh,PRKCH,0%
same,%Inh,PRKCI,13%
same,%Inh,PRKCQ,19%
same,%Inh,PRKD1,0%
same,%Inh,PRKD2,23%
same,%Inh,PRKD3,0%
same,%Inh,PRKG1,0%
same,%Inh,PRKG2,0%
same,%Inh,PRKR,0%
Cc1nnc(-c2ccc3ncn(-c4ccc(S(C)=O)cc4)c3c2)o1 (stereo not shown),%Inh,PKAC-alpha,12%
same,%Inh,PKAC-beta,0%
same,%Inh,PKMYT1,0%
same,%Inh,PKN1,0%
same,%Inh,PKN2,0%
same,%Inh,PLK1; [1],0%
same,%Inh,PLK2,0%
same,%Inh,PLK3,9%
same,%Inh,PLK4,14%
same,%Inh,PRKCD,0%
same,%Inh,PRKCE,3%
same,%Inh,PRKCH,4%
same,%Inh,PRKCI,0%
same,%Inh,PRKCQ,3%
same,%Inh,PRKD1,0%
same,%Inh,PRKD2,35%
same,%Inh,PRKD3,0%
same,%Inh,PRKG1,0%
same,%Inh,PRKG2,13%
same,%Inh,PRKR,0%
COC(=O)c1c(-c2ccccc2)c2cc(Br)ccc2c(=O)n1Cc1ccc(NC(=O)CCC(=O)O)cc1,%Inh,PKAC-alpha,33%
same,%Inh,PKAC-beta,0%
same,%Inh,PKMYT1,10%
same,%Inh,PKN1,0%
same,%Inh,PKN2,0%
same,%Inh,PLK1; [1],0%
same,%Inh,PLK2,14%
same,%Inh,PLK3,5%
same,%Inh,PLK4,15%
same,%Inh,PRKCD,0%
same,%Inh,PRKCE,0%
same,%Inh,PRKCH,7%
same,%Inh,PRKCI,0%
same,%Inh,PRKCQ,21%
same,%Inh,PRKD1,0%
same,%Inh,PRKD2,0%
same,%Inh,PRKD3,0%
same,%Inh,PRKG1,0%
same,%Inh,PRKG2,0%
same,%Inh,PRKR,0%
CCC(=O)c1c(-c2ccccc2)c2cc(Cl)ccc2c(=O)n1Cc1cc(C(=O)NC2CC2)n(C)n1,%Inh,PKAC-alpha,0%
same,%Inh,PKAC-beta,0%
same,%Inh,PKMYT1,5%
same,%Inh,PKN1,0%
same,%Inh,PKN2,0%
same,%Inh,PLK1; [1],0%
same,%Inh,PLK2,2%
same,%Inh,PLK3,7%
same,%Inh,PLK4,10%
same,%Inh,PRKCD,8%
same,%Inh,PRKCE,20%
same,%Inh,PRKCH,0%
same,%Inh,PRKCI,0%
same,%Inh,PRKCQ,41%
same,%Inh,PRKD1,0%
same,%Inh,PRKD2,3%
same,%Inh,PRKD3,0%
same,%Inh,PRKG1,0%
same,%Inh,PRKG2,0%
same,%Inh,PRKR,0%
COc1cc2ncn(-c3cc(OCc4ccncc4Br)c(C(N)=O)s3)c2cc1OC [GW854278],%Inh,PKAC-alpha,0%
same,%Inh,PKAC-beta,0%
same,%Inh,PKMYT1,0%
same,%Inh,PKN1,10%
same,%Inh,PKN2,0%
same,%Inh,PLK1; [1],99.9%
same,%Inh,PLK2,99.7%
same,%Inh,PLK3,99.2%
same,%Inh,PLK4,4%
same,%Inh,PRKCD,7%
same,%Inh,PRKCE,7%
same,%Inh,PRKCH,0%
same,%Inh,PRKCI,13%
same,%Inh,PRKCQ,22%
same,%Inh,PRKD1,0%
same,%Inh,PRKD2,11%
same,%Inh,PRKD3,0%
same,%Inh,PRKG1,0%
same,%Inh,PRKG2,0%
same,%Inh,PRKR,0%
COc1cccc(C2=C(Nc3cccc(C(=O)O)c3)C(=O)NC2=O)c1 [SB-390770],%Inh,PKAC-alpha,0%
same,%Inh,PKAC-beta,0%
same,%Inh,PKMYT1,11%
same,%Inh,PKN1,22%
same,%Inh,PKN2,0%
same,%Inh,PLK1; [1],6%
same,%Inh,PLK2,0%
same,%Inh,PLK3,0%
same,%Inh,PLK4,10%
same,%Inh,PRKCD,29%
same,%Inh,PRKCE,15%
same,%Inh,PRKCH,28%
same,%Inh,PRKCI,100%
same,%Inh,PRKCQ,11%
same,%Inh,PRKD1,0%
same,%Inh,PRKD2,0%
same,%Inh,PRKD3,0%
same,%Inh,PRKG1,0%
same,%Inh,PRKG2,0%
same,%Inh,PRKR,0%
Nc1ncnc2c1ncn2-c1ccc(Cl)cc1 [AH2635],%Inh,PKAC-alpha,0%
same,%Inh,PKAC-beta,0%
same,%Inh,PKMYT1,0%
same,%Inh,PKN1,0%
same,%Inh,PKN2,0%
same,%Inh,PLK1; [1],0%
same,%Inh,PLK2,0%
same,%Inh,PLK3,0%
same,%Inh,PLK4,0%
same,%Inh,PRKCD,3%
same,%Inh,PRKCE,0%
same,%Inh,PRKCH,0%
same,%Inh,PRKCI,6%
same,%Inh,PRKCQ,0%
same,%Inh,PRKD1,0%
same,%Inh,PRKD2,0%
same,%Inh,PRKD3,0%
same,%Inh,PRKG1,2%
same,%Inh,PRKG2,0%
same,%Inh,PRKR,0%
Cl.NS(=O)(=O)c1cccc(Nc2cc(-c3ccc(F)cc3)n[nH]2)c1 [GW824645],%Inh,PKAC-alpha,7%
same,%Inh,PKAC-beta,0%
same,%Inh,PKMYT1,0%
same,%Inh,PKN1,0%
same,%Inh,PKN2,0%
same,%Inh,PLK1; [1],0%
same,%Inh,PLK2,20%
same,%Inh,PLK3,23%
same,%Inh,PLK4,10%
same,%Inh,PRKCD,5%
same,%Inh,PRKCE,12%
same,%Inh,PRKCH,0%
same,%Inh,PRKCI,0%
same,%Inh,PRKCQ,0%
same,%Inh,PRKD1,0%
same,%Inh,PRKD2,5%
same,%Inh,PRKD3,0%
same,%Inh,PRKG1,0%
same,%Inh,PRKG2,0%
same,%Inh,PRKR,0%
COc1cc2ncn(-c3cc(OCc4ccncc4)c(C(N)=O)s3)c2cc1OC [GSK336313],%Inh,PKAC-alpha,0%
same,%Inh,PKAC-beta,0%
same,%Inh,PKMYT1,0%
same,%Inh,PKN1,31%
same,%Inh,PKN2,0%
same,%Inh,PLK1; 1 µM,81%
same,%Inh,PLK2,96.6%
same,%Inh,PLK3,55%
same,%Inh,PLK4,7%
same,%Inh,PRKCD,0%
same,%Inh,PRKCE,1%
same,%Inh,PRKCH,0%
same,%Inh,PRKCI,0%
same,%Inh,PRKCQ,0%
same,%Inh,PRKD1,47%
same,%Inh,PRKD2,3%
same,%Inh,PRKD3,15%
same,%Inh,PRKG1,0%
same,%Inh,PRKG2,0%
same,%Inh,PRKR,0%
